Assay [1] deals with Ubiquitin carboxyl-terminal hydrolase 1 (Homo sapiens) (UniProt O94782). Briefly: Inhibitors of USP1/UAF1: Pilot qHTS (AID 504865).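 Further: rhodamine fluorescence freed from ubiquitin-rhodamine substrate followed over time; top concentration of the series differs between compounds; nearly all actives have a fitted effect of over 35% in size.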 The following applies: purified USP1/UAF1, Ub-rhodamine cleavage fluorescence; series mostly up to 114 µM. The method in brief: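 In 50mM HEPES pH 7.8 containing 0.5mM EDTA, 1mM TCEP, 0.1 mg/ml BSA and 0.01% Tween-20, 1nM USP1/UAF1 is exposed to compound for 15 min, then Ub-Rho (150nM final) is added and fluorescence is read over time.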
Sequence of Ubiquitin carboxyl-terminal hydrolase 1 (Homo sapiens) (O94782 whole entry, looked up): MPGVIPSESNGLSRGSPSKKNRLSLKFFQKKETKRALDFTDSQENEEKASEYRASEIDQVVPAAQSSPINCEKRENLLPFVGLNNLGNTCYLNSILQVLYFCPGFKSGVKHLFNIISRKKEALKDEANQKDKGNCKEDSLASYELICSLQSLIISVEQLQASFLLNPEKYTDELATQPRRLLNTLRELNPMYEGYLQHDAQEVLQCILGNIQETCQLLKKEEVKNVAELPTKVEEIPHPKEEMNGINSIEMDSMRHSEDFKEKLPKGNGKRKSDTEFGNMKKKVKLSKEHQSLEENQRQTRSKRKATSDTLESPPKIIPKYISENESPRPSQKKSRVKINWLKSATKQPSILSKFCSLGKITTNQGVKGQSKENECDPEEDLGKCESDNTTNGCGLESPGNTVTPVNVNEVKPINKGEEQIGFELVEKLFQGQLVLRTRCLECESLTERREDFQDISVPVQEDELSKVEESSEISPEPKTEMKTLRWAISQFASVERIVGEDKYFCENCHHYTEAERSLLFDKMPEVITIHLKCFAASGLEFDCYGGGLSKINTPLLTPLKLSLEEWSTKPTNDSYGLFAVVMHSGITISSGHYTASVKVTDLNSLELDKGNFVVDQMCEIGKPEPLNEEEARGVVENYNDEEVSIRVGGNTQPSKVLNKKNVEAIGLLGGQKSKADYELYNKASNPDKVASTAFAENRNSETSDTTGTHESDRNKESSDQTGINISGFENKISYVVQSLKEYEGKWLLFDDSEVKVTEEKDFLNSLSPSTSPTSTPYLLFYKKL
(Quantitative high-throughput screening tests each substance at several concentrations.)

The target of assay [2] is Luciferin 4-monooxygenase (Photinus pyralis) (UniProt P08659). The experiment in a line: Biochemical firefly luciferase enzyme assay for NPC (AID 624030).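 Further: purified P. pyralis luciferase at 10 nM with luciferin and ATP substrate; nearly all actives have a fitted effect of over 70% in size.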 The following applies: purified P. pyralis luciferase, luminescence, 5 min; series mostly up to 58.6 µM. The method in brief:
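Counter-screen for direct inhibition of the luciferase enzyme by approved-drug library compounds, run at 10 nM enzyme in 50 mM Tris acetate (final). Luminescence was read within 5 min of enzyme-buffer addition and normalized to PTC124 versus DMSO (0%).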

Assay [3] is described as follows: S16 Schwann cell PMP22 intronic element firefly luciferase assay (AID 624032). Further: nearly all actives have a fitted effect of over 30% in size. The following applies: S16 rat Schwann cells, PMP22 element FLuc, 24 h; series mostly up to 57.5 µM. The method in brief: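 Rat S16 Schwann cells stably carrying a PMP22 intronic element-driven Fluc reporter were seeded overnight, then exposed to compounds for 24 h at 37 °C. Luminescence was normalized to PTC124 (positive control) and DMSO (0% activity).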

For assay [4], the system named is CP215. The experiment in a line: qHTS profiling for inhibitors of Plasmodium falciparum proliferation (AID 504749). Further: nearly all actives have a fitted effect of over 60% in size. The following applies: P. falciparum in erythrocytes, SYBR Green DNA, 72 h; series mostly up to 28.7 µM. In short, it runs like this:
(§1)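 Parasite proliferation within erythrocytes, 72 h exposure. Endpoint: SYBR Green I fluorescence after overnight lysis at room temperature. Controls: 0.29 uM artemisinin, DMSO.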

In assay [5] the test system is CP265. The assay is described as above. The following applies: P. falciparum in erythrocytes, SYBR Green DNA, 72 h; series mostly up to 28.7 µM. In short, it runs like this: as §1
Assay [6] concerns CP268. The assay is described as above. The conditions noted are these: P. falciparum in erythrocytes, SYBR Green DNA, 72 h; series mostly up to 28.7 µM. In short, it runs like this:
as §1

Assay [7] has as its system CP269. Described as above. The conditions noted are these: P. falciparum in erythrocytes, SYBR Green DNA, 72 h; series mostly up to 28.7 µM. In short, it runs like this:
as §1

The subject of assay [8] is CP297. Described as above. The following applies: P. falciparum in erythrocytes, SYBR Green DNA, 72 h; series mostly up to 28.7 µM. In short, it runs like this:
as §1

Assay [9] relates to CP315. The assay is described as above. The conditions noted are these: P. falciparum in erythrocytes, SYBR Green DNA, 72 h; series mostly up to 28.7 µM. The method in brief:
as §1

Assay [10] relates to CP325. Described as above. The conditions noted are these: P. falciparum in erythrocytes, SYBR Green DNA, 72 h; series mostly up to 28.7 µM. In short, it runs like this: as §1
The subject of assay [11] is CP329. The assay is described as above. The following applies: P. falciparum in erythrocytes, SYBR Green DNA, 72 h; series mostly up to 28.7 µM. In short, it runs like this:
as §1

In assay [12] the test system is FAB9. Described as above. The conditions noted are these: P. falciparum in erythrocytes, SYBR Green DNA, 72 h; series mostly up to 28.7 µM. The method in brief:
as §1

Assay [13] deals with JCK. The description is as above. The conditions noted are these: P. falciparum in erythrocytes, SYBR Green DNA, 72 h; series mostly up to 28.7 µM. The method in brief: as §1
Assay [14] has as its system PC15. The description is as above. The conditions noted are these: P. falciparum in erythrocytes, SYBR Green DNA, 72 h; series mostly up to 28.7 µM. The method in brief:
as §1

For assay [15], the target named is Pyruvate kinase PKM (Homo sapiens) (UniProt P14618). The experiment in a line: qHTS Assay for Inhibitors of Human Muscle Pyruvate Kinase (AID 958). The conditions noted are these: purified human PKM enzyme activity; series mostly up to 57.5 µM. The method in brief: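 Luminescence from a luciferase ATP-detection/stop reagent reported PKM2 activity. Reactions contained 0.1 nM purified human enzyme, 0.5 mM PEP, 0.1 mM ADP and 7 mM MgCl2 at pH 7.2, run 1 h at RT.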
Sequence of Pyruvate kinase PKM (Homo sapiens) (P14618 whole entry, looked up): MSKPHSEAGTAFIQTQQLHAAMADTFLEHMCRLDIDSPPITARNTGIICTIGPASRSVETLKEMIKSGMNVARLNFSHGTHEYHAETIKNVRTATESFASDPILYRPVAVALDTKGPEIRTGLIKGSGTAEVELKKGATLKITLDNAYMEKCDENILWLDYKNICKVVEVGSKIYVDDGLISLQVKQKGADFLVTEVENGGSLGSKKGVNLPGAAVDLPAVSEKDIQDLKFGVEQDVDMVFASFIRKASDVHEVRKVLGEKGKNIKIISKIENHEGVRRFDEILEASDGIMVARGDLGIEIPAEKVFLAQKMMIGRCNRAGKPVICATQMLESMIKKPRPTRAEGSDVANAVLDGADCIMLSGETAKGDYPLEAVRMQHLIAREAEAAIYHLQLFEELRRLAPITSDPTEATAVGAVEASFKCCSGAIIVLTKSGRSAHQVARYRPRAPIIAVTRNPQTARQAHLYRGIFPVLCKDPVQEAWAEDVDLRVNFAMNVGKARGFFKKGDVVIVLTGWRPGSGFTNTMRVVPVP

In assay [16] the target is Pyruvate kinase (Leishmania mexicana) (UniProt Q27686). The experiment in a line: qHTS Validation Assay for Activators of Leishmania Mexicana Pyruvate Kinase (AID 959). The following applies: purified L. mexicana pyruvate kinase, enzyme activity; series mostly up to 57.5 µM. The method in brief: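 An endpoint luciferase assay: 0.2 nM LmPYK E451W turns over 0.5 mM PEP with 0.1 mM ADP for 1 h at room temperature, pH 7.2, before PKLight addition. Values are normalized to DMSO-only wells.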
Sequence of Pyruvate kinase (Leishmania mexicana) (Q27686 2-499 E452W): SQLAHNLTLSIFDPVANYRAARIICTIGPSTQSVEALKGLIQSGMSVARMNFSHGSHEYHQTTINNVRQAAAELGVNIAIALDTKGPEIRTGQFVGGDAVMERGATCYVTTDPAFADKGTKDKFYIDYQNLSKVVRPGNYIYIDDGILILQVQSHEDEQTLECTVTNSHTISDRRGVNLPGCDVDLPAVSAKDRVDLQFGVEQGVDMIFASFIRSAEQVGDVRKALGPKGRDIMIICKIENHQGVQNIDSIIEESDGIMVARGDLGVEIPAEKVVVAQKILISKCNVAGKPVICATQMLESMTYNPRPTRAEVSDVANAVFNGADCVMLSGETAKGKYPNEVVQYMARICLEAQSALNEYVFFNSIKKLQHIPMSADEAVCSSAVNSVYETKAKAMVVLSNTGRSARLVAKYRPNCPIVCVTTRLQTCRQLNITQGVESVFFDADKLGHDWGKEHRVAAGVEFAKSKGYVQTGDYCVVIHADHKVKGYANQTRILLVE

Records with an inconclusive call do not appear. Calls of active or inactive are those of the source. The call rests on the fitted dose curve; in most records, active means well fitted curve in the direction sought with a large enough effect; inconclusive means small, poorly fitted or top-dose-only effect, or another doubt; inactive means no such curve, though single readings can be large; an effect the other way counts as inactive or inconclusive.

Sequence of Luciferin 4-monooxygenase (Photinus pyralis) (P08659 whole entry, looked up): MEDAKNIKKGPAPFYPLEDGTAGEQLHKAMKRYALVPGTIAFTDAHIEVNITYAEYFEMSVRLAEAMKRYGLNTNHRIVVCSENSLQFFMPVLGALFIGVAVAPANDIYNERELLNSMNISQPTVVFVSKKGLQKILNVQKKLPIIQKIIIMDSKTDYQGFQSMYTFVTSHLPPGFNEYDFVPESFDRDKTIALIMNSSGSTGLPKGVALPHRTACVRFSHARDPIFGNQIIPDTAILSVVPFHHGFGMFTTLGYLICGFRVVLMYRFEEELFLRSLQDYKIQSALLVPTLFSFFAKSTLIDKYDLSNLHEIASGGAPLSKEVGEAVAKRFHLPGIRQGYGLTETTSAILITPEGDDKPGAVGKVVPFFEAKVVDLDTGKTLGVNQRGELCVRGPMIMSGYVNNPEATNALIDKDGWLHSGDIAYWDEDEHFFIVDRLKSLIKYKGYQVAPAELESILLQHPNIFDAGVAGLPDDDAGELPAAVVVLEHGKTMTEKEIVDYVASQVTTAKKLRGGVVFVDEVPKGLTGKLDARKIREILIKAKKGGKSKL

Consider `C[C@H](O)[C@@H]1C(=O)N2C(C(=O)O)=C(SCCN=CN)C[C@@H]12`, for which the Potency result in assay [1], in [2], in [3], in [4], in [5] and in assay [6] was “inactive” in each case. The Potency result in assay [7], in assay [8], in assay [9], in assay [10], in assay [11] and in assay [12] was “inactive” each time. The Potency result in assay [13] and in [14] was “inactive” in each case.
On to `O=C(/C=C\c1ccc(O)cc1)c1ccc(O)cc1O`, for which the Potency in [15] is 15.8 µM (active). The Potency entry in assay [16] is “inactive”.

The record behind these values is PubChem BioAssay (NCATS).
